# Results published in the supplement of paper PMC10338343.
# ± gives the standard deviation.
# Assays:
# [1] = tested on: EfPiwi piRISC loaded with piRNA #1 (26 nt); assay: pre-steady-state target cleavage rate (min^-1); auxiliary factor: 500 nM Ephydatia muelleri Gtsf1; guide: piRNA #1 5'p-UGAGGUAGUAGGUUGUAUAGUAUCCA; higher = faster piRNA-guided slicing of the target
# Procedure, shortened: (§1)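 Cleave-'n-Seq: a transcribed, DNA-blocked target RNA library (0.1 nM) was mixed with 1 nM active affinity-purified piRISC carrying one synthetic guide, with or without 500 nM GTSF1 partner protein, in HEPES–potassium acetate buffer at 33 °C for 0–8 or 0–960 min. Uncleaved targets were sequenced and normalised to depth and to weakly complementary targets. Three trials were pooled, and k3 was capped at 0.0001 min^-1. The pre-steady-state cleavage rate came from a burst-and-steady-state fit.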
# [2] = tested on: MILI (PIWIL2) piRISC loaded with L1MC piRNA (26 nt); assay: pre-steady-state target cleavage rate (min^-1); guide: L1MC piRNA 5'p-UAACUAAAUACUAUGCAAGCUGUAGG; higher = faster piRNA-guided slicing of the target
# Procedure, shortened: as §1
# [3] = tested on: EfPiwi piRISC loaded with L1MC piRNA (26 nt); assay: pre-steady-state target cleavage rate (min^-1); auxiliary factor: none (no Gtsf1); guide: L1MC piRNA 5'p-UAACUAAAUACUAUGCAAGCUGUAGG; higher = faster piRNA-guided slicing of the target
# Procedure, shortened: as §1
# [4] = tested on: EfPiwi piRISC loaded with L1MC piRNA (26 nt); assay: pre-steady-state target cleavage rate (min^-1); auxiliary factor: 500 nM Ephydatia muelleri Gtsf1; guide: L1MC piRNA 5'p-UAACUAAAUACUAUGCAAGCUGUAGG; MIWI and MILI are mouse PIWI proteins and EfPiwi is from a freshwater sponge; tags in brackets are library labels; higher = faster piRNA-guided slicing of the target
# Procedure, shortened: as §1
# [5] = auxiliary factor: 500 nM mouse GTSF1
# [6] = auxiliary factor: none (no GTSF1)
sequence,measurement,setting,value
GGAGACCUAUGUGAUACAACCUACUACCUCA,pre-steady-state target cleavage rate,[1],0.0129 ± 0.0064
GGAGAGGAUACUAUACAACCUACAACCUGA,pre-steady-state target cleavage rate,[1],0.00332 ± 0.0014
GGAGACCAUACUAUACAACACUACUACCUCA,pre-steady-state target cleavage rate,[1],0.00469 ± 0.0037
GGAGUGGAUACUAUACAACCUACUUCCACA,pre-steady-state target cleavage rate,[1],0.00294 ± 0.0024
GGAGACCUUACUAUACAACCUAGUACCACA,pre-steady-state target cleavage rate,[1],0.00255 ± 0.0023
GGAGACCUUACUAUACAACCUACUACCUCA [g2:g22:cont:t1A],pre-steady-state target cleavage rate,[1],0.0238 ± 0.0084
GGAGACCUAUGAUAUGUACCUACUACGCUCA,pre-steady-state target cleavage rate,[1],< 0.0001
GGAGACCUAAUAUACAACCUACUACCUCA,pre-steady-state target cleavage rate,[1],0.0061 ± 0.0043
GGAGACCUUACUAUACGACCUACUACCUCA,pre-steady-state target cleavage rate,[1],0.016 ± 0.0076
GGAGAGGAUACUAUACAACCAAGUACCUCA,pre-steady-state target cleavage rate,[1],0.00282 ± 0.002
GGAGACGACUACUAUACAACCUACUACCUCA,pre-steady-state target cleavage rate,[1],0.01 ± 0.0046
GGAGUGGAUACUUAUACAACCUACUACCUCA,pre-steady-state target cleavage rate,[1],0.093 ± 0.034
GGAGUGGAUACUAUACAACCUACUACCUCCA,pre-steady-state target cleavage rate,[1],0.274 ± 0.077
GGAGACCAUACUAUACAACCUUACUACCUCA,pre-steady-state target cleavage rate,[1],0.00561 ± 0.0036
GGAGUGGAUACUAUACAUACCUACUACCUCA,pre-steady-state target cleavage rate,[1],0.0107 ± 0.0063
GGAGACCUAACUAUACAACGAACUACCUCA,pre-steady-state target cleavage rate,[1],< 0.0001
GGAGAGGAUACUAUACAACCAACUUCCUCA,pre-steady-state target cleavage rate,[1],0.00313 ± 0.0024
GGAGUGGAUACUAUACAACGAUCUACCUCA,pre-steady-state target cleavage rate,[1],0.00198 ± 0.0014
GGAGACCUUACUAUACAACGCUACUACCUCA,pre-steady-state target cleavage rate,[1],0.00566 ± 0.0038
GGAGAGGAUACUAUACAACCUUCUACCUGA,pre-steady-state target cleavage rate,[1],0.00393 ± 0.0023
GGAGAGGAUACUAUACAACCUACUAGCUGA,pre-steady-state target cleavage rate,[1],0.00408 ± 0.002
GGAGACCUAGCUAUACAACCUACUACCUCA,pre-steady-state target cleavage rate,[1],0.00604 ± 0.0058
GGAGACCUAAGCUAUACAACCUACUACCUCA,pre-steady-state target cleavage rate,[1],0.184 ± 0.066
GGAGUCGAUACUAUACAAGCUACUACCUCA,pre-steady-state target cleavage rate,[1],0.00581 ± 0.0024
GGAGACCUUGCUAUACAACCUACUACCUCA,pre-steady-state target cleavage rate,[1],0.00436 ± 0.004
GGAGACGAUACUAUACAACCUACUUGGUCA,pre-steady-state target cleavage rate,[1],0.00312 ± 0.0021
GGAGACGAUACUAUAGAACCUACUACCUCA,pre-steady-state target cleavage rate,[1],0.00433 ± 0.0017
GGAGACCAUACUAUACAACCUACUAGGUCA,pre-steady-state target cleavage rate,[1],0.00366 ± 0.0023
GGAGACCAAACUAUACAACCUACUAGCUCA,pre-steady-state target cleavage rate,[1],0.00453 ± 0.0034
GGAGACCAUACUAUACAACCUACUACCCCA,pre-steady-state target cleavage rate,[1],0.00577 ± 0.0028
GGAGUGGAUACUAUUCAACCUACUACCUGA,pre-steady-state target cleavage rate,[1],0.00324 ± 0.0019
GGAGACCUAUGAUAUGUACCUUCUACCUGA,pre-steady-state target cleavage rate,[1],< 0.0001
GGAGACCAUACUAUACAACCUAGUACCUGA,pre-steady-state target cleavage rate,[1],0.00278 ± 0.0021
GGAGAGGAUACUAUACAUCCUACUACCUCA,pre-steady-state target cleavage rate,[1],0.0116 ± 0.0055
GGAGUGGAAACUAUACAACCAACUACCUCA,pre-steady-state target cleavage rate,[1],0.0049 ± 0.0032
GGAGACGAUACUAUACAAUCCUACUACCUCA,pre-steady-state target cleavage rate,[1],0.0069 ± 0.004
GGAGACCAUACAAUACAACCUACUACCUGA,pre-steady-state target cleavage rate,[1],0.00286 ± 0.0028
GGAGACCUAACUAUACACCUACUACCUCA,pre-steady-state target cleavage rate,[1],0.00586 ± 0.0042
GGAGACGAUACUAUAGAACCUACUACGUCA,pre-steady-state target cleavage rate,[1],0.002 ± 0.0014
GGAGACCAAACUAUACUACCUACUACCUCA,pre-steady-state target cleavage rate,[1],0.00362 ± 0.0032
GGAGUGGAUACUAUACAACCUACUAGCUGA,pre-steady-state target cleavage rate,[1],0.00461 ± 0.0027
GGAGACCAUUCUUUACAACCUACUACCUCA,pre-steady-state target cleavage rate,[1],0.0111 ± 0.0056
GGAGUGGAAAGUAUACAACCUACUACCUCA,pre-steady-state target cleavage rate,[1],0.00841 ± 0.0043
GGAGUGGAUACUAUACAAACCUACUACCUCA,pre-steady-state target cleavage rate,[1],0.0643 ± 0.023
GGAGACGAUACUAUACACACCUACUACCUCA,pre-steady-state target cleavage rate,[1],0.0061 ± 0.0026
GGAGACCAAACUAUUCAACCUACUACCUCA,pre-steady-state target cleavage rate,[1],0.00445 ± 0.004
GGAGACCUAACUAUACAACCAACUACCUCA,pre-steady-state target cleavage rate,[1],0.00331 ± 0.0023
GGAGUGGAUACUAUACAACCUAGUACCUGA,pre-steady-state target cleavage rate,[1],0.00271 ± 0.001
GGAGUGGAUACUAUACAACUCUACUACCUCA,pre-steady-state target cleavage rate,[1],0.00493 ± 0.003
GGAGACCAUUCUAUACAACCUACUAGCUCA,pre-steady-state target cleavage rate,[1],0.00323 ± 0.0026
GGAGAGGAUACUAAUCAACCUACUACCUCA,pre-steady-state target cleavage rate,[1],0.00473 ± 0.0039
GGAGACCUUUCUAUACAACCUACUACCUGA,pre-steady-state target cleavage rate,[1],0.0049 ± 0.0044
GGAGACCUAUGUCAUACAACCUACUACCUCA,pre-steady-state target cleavage rate,[1],0.00679 ± 0.0034
GGAGUGGAUACUAUACAACCUACUAGGUCA,pre-steady-state target cleavage rate,[1],0.00356 ± 0.002
GGAGACGAUACUAUACAACCUUCUACGUCA,pre-steady-state target cleavage rate,[1],0.00448 ± 0.0019
GGAGACGAUACUAUACAUACCUACUACCUCA,pre-steady-state target cleavage rate,[1],0.00857 ± 0.0043
GGAGACCUUACUAUACAACCUAGUACCUGA,pre-steady-state target cleavage rate,[1],0.00509 ± 0.0037
GGAGACGAUACUAUACAGACCUACUACCUCA,pre-steady-state target cleavage rate,[1],0.0101 ± 0.0034
GGAGUCGAUACUAUACAACCUACUACGUCA,pre-steady-state target cleavage rate,[1],0.00643 ± 0.0028
GGAGACCUUACUAUACAACCUGCUACCUCA,pre-steady-state target cleavage rate,[1],0.0174 ± 0.0079
GGAGACGAUACUAUACAAGCUACUACCUCA,pre-steady-state target cleavage rate,[1],0.00854 ± 0.0028
GGAGUGCAUACUAUACAUCCUACUACCUCA,pre-steady-state target cleavage rate,[1],0.0107 ± 0.0041
GGAGACCAUACUAUACAAGCCUACUACCUCA,pre-steady-state target cleavage rate,[1],0.00453 ± 0.0032
GGAGACCAUACUAUACAACCUAGUAGCUCA,pre-steady-state target cleavage rate,[1],0.00225 ± 0.0017
GGAGACCUAACUAUACAACCUAGUAGCUCA,pre-steady-state target cleavage rate,[1],0.00484 ± 0.0035
GGAGACGAUAGUAUACAACCUACUACGUCA,pre-steady-state target cleavage rate,[1],0.0019 ± 0.0015
GGAGACCAUACUAUACAACCCACUACCUCA,pre-steady-state target cleavage rate,[1],0.0058 ± 0.0024
GGAGAGGAAACUAUACAACCAACUACCUCA,pre-steady-state target cleavage rate,[1],0.00523 ± 0.0026
GGAGAGGAUACUAUACAACCUAGUACCACA,pre-steady-state target cleavage rate,[1],0.00381 ± 0.0016
GGAGACGAUACAUACAACCUACUACCUCA,pre-steady-state target cleavage rate,[1],0.00551 ± 0.0028
GGAGACCAUACUAUACAACCUACUACUCA,pre-steady-state target cleavage rate,[1],0.00387 ± 0.0024
GGAGACCUAUGAUAUCAACCUACUACCAUCA,pre-steady-state target cleavage rate,[1],< 0.0001
GGAGAGGAUACUAUACAACCUUCUAGCUCA,pre-steady-state target cleavage rate,[1],0.00404 ± 0.0021
GGAGUGGAUACUAUACAACCUACUACGUCA,pre-steady-state target cleavage rate,[1],0.00568 ± 0.0024
GGAGACCUAUGAAUAGAACCUUCUACCUCA,pre-steady-state target cleavage rate,[1],< 0.0001
GGAGUGGAUACUAUACAAUCCUACUACCUCA,pre-steady-state target cleavage rate,[1],0.0124 ± 0.0065
GGAGUGGAUACUAUACAACCUACAACCUGA,pre-steady-state target cleavage rate,[1],0.00253 ± 0.0013
UCCUGGAUGAGCUUGCAUAGUAGUUUAGUUA,pre-steady-state target cleavage rate,[2]; [5],0.115 ± 0.022
same,pre-steady-state target cleavage rate,[2]; [6],0.0138 ± 0.0039
same,pre-steady-state target cleavage rate,[3],0.0124 ± 0.0079
same,pre-steady-state target cleavage rate,[4],0.00964 ± 0.0035
UCCUGGAUGUCGAAGGAUAGUAUUAAGUUA,pre-steady-state target cleavage rate,[3],< 0.0001
same,pre-steady-state target cleavage rate,[4],< 0.0001
UCCUGGGACAGCUUGCAUAGUAUUUAGUUA,pre-steady-state target cleavage rate,[3],0.00525 ± 0.0051
same,pre-steady-state target cleavage rate,[4],0.0163 ± 0.0059
UCCUGGAUGUCGUUGAAUAGUAUUUAGUUA,pre-steady-state target cleavage rate,[2]; [5],0.0817 ± 0.015
same,pre-steady-state target cleavage rate,[2]; [6],0.0047 ± 0.0024
same,pre-steady-state target cleavage rate,[3],< 0.0001
UCCUGCUACAGCUUGGAUAGUAUUUACAAA,pre-steady-state target cleavage rate,[3],< 0.0001
same,pre-steady-state target cleavage rate,[4],0.00306 ± 0.0026
UCCUGGAUCAGCUUGCAUAGUAUUUUAGUUA,pre-steady-state target cleavage rate,[2]; [5],0.23 ± 0.025
same,pre-steady-state target cleavage rate,[2]; [6],0.0107 ± 0.0028
same,pre-steady-state target cleavage rate,[3],0.0111 ± 0.0065
same,pre-steady-state target cleavage rate,[4],0.0214 ± 0.0071
UCCUGGAUGUCGAAGCAUAGUAUUUAGUGA,pre-steady-state target cleavage rate,[2]; [5],0.0495 ± 0.015
same,pre-steady-state target cleavage rate,[2]; [6],0.00324 ± 0.0026
same,pre-steady-state target cleavage rate,[3],< 0.0001
UCCUGGAACAGCUUGCAAUGUAUUUACAAA,pre-steady-state target cleavage rate,[2]; [5],0.0552 ± 0.017
